Source: PubChem (National Center for Advancing Translational Sciences (NCATS))
DRD3 antagonist – blocks the human D3 dopamine receptor | P35462 | D3R cells, DiscoveRx beta-arrestin luminescence, antagonist mode; active compounds read low | max response, negative = inhibition, % | 360,000 compounds, 2.5% hits | AID 652054; in the data active means max response below about -50%; inconclusive means no clear call, values can overlap the other calls; further: on the % scale 0 is the no-effect control and ±100 the full control effect
Target sequence (P35462 whole entry, looked up): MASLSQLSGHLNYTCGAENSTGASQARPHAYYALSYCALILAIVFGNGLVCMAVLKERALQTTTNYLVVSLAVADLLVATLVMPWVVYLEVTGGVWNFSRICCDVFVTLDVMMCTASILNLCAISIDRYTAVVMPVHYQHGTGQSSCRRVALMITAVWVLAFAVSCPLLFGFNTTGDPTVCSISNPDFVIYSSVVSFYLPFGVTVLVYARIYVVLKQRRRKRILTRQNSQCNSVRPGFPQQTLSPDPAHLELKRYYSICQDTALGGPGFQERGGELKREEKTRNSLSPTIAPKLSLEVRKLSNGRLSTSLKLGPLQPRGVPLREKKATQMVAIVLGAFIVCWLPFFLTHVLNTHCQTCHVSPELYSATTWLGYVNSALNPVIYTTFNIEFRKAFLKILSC
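Cells plated overnight at 1500 cells/well, then exposed to library compounds with dopamine controls for 90 minutes at 37 degrees C. DiscoveRx reagent added for 30–60 minutes at room temperature; luminescence read, quantitative HTS format.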
D3 ag – activates the human D3 dopamine receptor. 410,000 compounds, 0.58% hits. max activation, %. D3R DiscoveRx beta-arrestin cells, luminescence, 90 min. P35462. AID 652048; in the data active means max activation above about 30%; further: 0% is about no effect
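Agonist-mode cell screen: cells plated at 1500/well and incubated overnight at 37 °C, then exposed to library compounds for 90 min at 37 °C. Detection reagent was added for 30–60 min at room temperature, and luminescence was read.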
TGFb inhibitor – TGF-b pathway inhibition; HepG2 CAGA-GFP TGF-b/SMAD3 reporter, GFP fluorescence, 18 h; TGF-beta stimulated, 500 pg/mL final; Potency, µM (top dose mostly 46.1 µM), without a hit: at the highest dose activity, negative = inhibition, hits mostly inhibitors; 410,000 compounds, 1.2% hits; AID 588855; further: potency means the concentration at half of the fitted maximal effect; on the % scale 0 is the no-effect control and ±100 the full control effect; nearly all actives have a fitted effect of over 65% in size
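HEPG2 CAGA-GFP reporter cells (1000/well, DMEM with 1% FBS) received compounds, then recombinant TGF-beta at 500 pg/mL final for 18 hours at 37 degrees C. Per-cell GFP summed per well was normalised to unstimulated and stimulated DMSO controls before curve fitting.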
S2 tox – viability counter-screen for ATXN expression inhibitors; S2 cells (HEK-293 line with an ATXN2-luciferase reporter) viability, CellTiter-Fluor protease fluorescence, 24 h; Potency, µM (titrated, usually from 56.7 µM), most hits filed as cytotoxic; 400,000 compounds, 0.49% hits; further: potency means the concentration at half of the fitted maximal effect; nearly all actives have a fitted effect of over 40% in size
HepG2 viability – counter-screen for TGF-b inhibitors: cytotoxicity in HepG2 cells. HepG2 CAGA-GFP viability, ATP luminescence, 18 h. Potency, µM (series often up to 46.1 µM), for the others: at the highest dose activity change, negative = cytotoxicity, hits mostly cytotoxic. 410,000 compounds, 0.76% hits; further: potency means the concentration at half of the fitted maximal effect
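HepG2 CAGA-GFP cells (1000/well, DMEM with 1% FBS) received compound, then TGF-beta at 500 pg/mL final, and were incubated 18 hours at 37 degrees C. Viability was read by CellTiter-Glo luminescence. Media-only wells were set as complete cell-killing and DMSO as no toxicity.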
ATXN2 expr inh – inhibitors of ATXN2 expression. HEK-293 ATXN2-luciferase reporter, luminescence, 24 h. Potency, µM (doses to about 57 µM), for the others: at the highest dose activity change, negative = inhibition, hits mostly inhibitors. 360,000 compounds, 0.72% hits. AID 1745845; further: potency means the concentration at half of the fitted maximal effect; on the % scale 0 is the no-effect control and ±100 the full control effect; nearly all actives have a fitted effect of over 55% in size
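qHTS (up to 57 uM final) was run with 24 h compound exposure of reporter cells at 37 °C. Each well was multiplexed: SteadyGlo luminescence measured ATXN2-luciferase expression after a fluorogenic Gly-Phe-AFC viability readout (25 uM final).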
An asterisk follows results filed as active; ! = a repeat was not active. Rows were chosen to be rich in hits. Some 4.8% of all compounds tested hit in one or more screens of this group. Unless noted, the call rests on the fitted dose curve; in most records, active means well fitted curve in the direction sought with a large enough effect; inconclusive means small, poorly fitted or top-dose-only effect, or another doubt; inactive means no such curve, though single readings can be large; an effect the other way counts as inactive or inconclusive.

How did S=C(N/N=C/c1ccccc1Cl)Nc1ccccc1 do in these assays?
DRD3 antagonist: -63.6*; D3 ag: -34.2; TGFb inhibitor: inconclusive; S2 tox: inactive; HepG2 viability: -5.5%; ATXN2 expr inh: 3.3%

What do the screens show for `COC(=O)c1ccc(OCC2c3cc(OC)c(OC)cc3CCN2C(=O)c2ccccc2F)cc1` (configuration not stated)?
D3 ag: 6.5; TGFb inhibitor: -22.2%; S2 tox: inactive; HepG2 viability: -26.3%; ATXN2 expr inh: -22.8%

What do the screens show for `CC(=O)NC1=C(C#N)CCC1`?
TGFb inhibitor: -9.5%; HepG2 viability: -16.3%

What do the screens show for `Cc1cccc(-c2nc(S(=O)(=O)c3ccccc3)c(N3CCN(c4ccccc4)CC3)o2)c1`?
D3 ag: -16.9; TGFb inhibitor: 0.8%; HepG2 viability: -0.1%

How did CC(=O)c1cccc(N(C(=O)Cn2nnc3ccccc32)C(C(=O)NCc2ccccc2)c2ccc(F)cc2)c1 (configuration not stated) do in these assays?
D3 ag: -12.2; TGFb inhibitor: inconclusive; HepG2 viability: -10.3%

How did Oc1cc2c(cc1CN1CCN(c3ncccn3)CC1)OCO2 do in these assays?
DRD3 antagonist: -14.7; D3 ag: 42.1*; TGFb inhibitor: -8.7%; S2 tox: inactive; HepG2 viability: -27.3%; ATXN2 expr inh: 19.6%

Results for Cc1cccc(C)c1OCCn1c(C2CC(=O)N(Cc3ccc(F)cc3)C2)nc2ccccc21 (configuration not stated) ?
D3 ag: -7.7; TGFb inhibitor: inconclusive; HepG2 viability: -56.7%; ATXN2 expr inh: inconclusive

Results for CCn1c(CN2CCCCC2)nc2cc(NC(=O)c3cccc([N+](=O)[O-])c3)ccc21 ?
D3 ag: -5.4; TGFb inhibitor: -14.3%; S2 tox: inconclusive; HepG2 viability: -28.4%; ATXN2 expr inh: -19.9%

How did Fc1ccc(-c2cc(C(F)(F)C(F)F)[nH]n2)cc1 do in these assays?
DRD3 antagonist: 13.0; D3 ag: -2.5; TGFb inhibitor: inconclusive; HepG2 viability: -71.3%; ATXN2 expr inh: 1.7%

How did Cc1cc(Nc2ccccc2C(=O)O)ccc1Cl do in these assays?
D3 ag: -18.1; S2 tox: inactive

What do the screens show for `O=C(C1CCCCC1)N1CCOc2ccc(CN3CCN(Cc4ccccn4)CC3)cc2C1`?
S2 tox: inactive

Results for O=C(CN1CCN(S(=O)(=O)N2CCCCC2)CC1)Nc1cc(Cl)ccc1Cl ?
DRD3 antagonist: -7.3; D3 ag: -3.1; TGFb inhibitor: 9.7%; S2 tox: inactive; HepG2 viability: 13.1%; ATXN2 expr inh: -19.5%

How did Cc1cccc(N2CCN(C(=O)C3CCN(S(=O)(=O)Cc4ccccc4)CC3)CC2)c1C do in these assays?
D3 ag: -5.6; TGFb inhibitor: inconclusive; S2 tox: inactive; HepG2 viability: 17.8µM*; ATXN2 expr inh: 9.6%

What do the screens show for `O=c1oc(-c2cccs2)nc2c1cnn2-c1ccccc1`?
DRD3 antagonist: -56.2*; D3 ag: 0.0; TGFb inhibitor: 0.3%; S2 tox: inactive; HepG2 viability: -18.7%; ATXN2 expr inh: -9.4%

What do the screens show for `Cc1ccc(C(=O)Nc2nc3ccccc3[nH]2)cc1`?
DRD3 antagonist: -1.2; D3 ag: 12.1; TGFb inhibitor: -20.0%; S2 tox: inactive; HepG2 viability: -70.4%; ATXN2 expr inh: 3.55µM*

Results for COc1cc(CNc2ccc3[nH]c(=O)[nH]c3c2)ccc1OCc1ccc(F)cc1Cl ?
DRD3 antagonist: 17.1; D3 ag: 34.8*!; TGFb inhibitor: -3.0%; S2 tox: inactive; HepG2 viability: -1.4%; ATXN2 expr inh: -2.2%

Results for CC(=O)O[C@H]1CC[C@@]2(C)C(=CC[C@@H]3[C@@H]2CC[C@]2(C)C(C(C)=O)=CC[C@@H]32)C1 ?
S2 tox: inactive; ATXN2 expr inh: 2.8%

How did CCOc1ccccc1N1CCN(Cc2ccc(Br)s2)CC1 do in these assays?
DRD3 antagonist: -95.1*; D3 ag: 7.2; TGFb inhibitor: -24.4%; S2 tox: inactive; HepG2 viability: -10.3%; ATXN2 expr inh: -14.9%

Results for COc1ccc(C(=O)NC2CC3CCCC(C2)N3Cc2ccccc2)c(OC)c1 (configuration not stated) ?
DRD3 antagonist: -89.2*; D3 ag: -18.3; TGFb inhibitor: -20.4%; S2 tox: inactive; HepG2 viability: -22.0%; ATXN2 expr inh: 7.2%

Results for CC(C)NC(=O)[C@]1(C)CCC[C@@]2(C)C3CC[C@@]4(C)C[C@]3(CCC21)CC4=O (some centres not stated) ?
DRD3 antagonist: 6.4; D3 ag: 1.1; TGFb inhibitor: inconclusive; S2 tox: inactive; HepG2 viability: -13.5%; ATXN2 expr inh: -2.4%

What do the screens show for `COc1ccc(CCCNC(=O)C2(C)Cc3c(-c4ccc(NC(C)=O)cc4)ccnc3O2)cc1` (configuration not stated)?
DRD3 antagonist: -62.3*; D3 ag: -18.6; TGFb inhibitor: -1.8%; S2 tox: inactive; HepG2 viability: -54.5%; ATXN2 expr inh: inconclusive

Results for Cc1cc(OCCn2c(C3CC(=O)N(Cc4ccc(F)cc4)C3)nc3ccccc32)ccc1Cl (configuration not stated) ?
D3 ag: -1.8; TGFb inhibitor: 12.6µM*; HepG2 viability: -101.8%; ATXN2 expr inh: inconclusive

Results for Cc1c(N2C(=O)/C(=C/c3ccc(N(C)C)cc3)N(C)C2=S)c(=O)n(-c2ccccc2)n1C ?
DRD3 antagonist: 0.0; D3 ag: 0.1; TGFb inhibitor: -3.4%; S2 tox: 12.6µM*; HepG2 viability: -13.1%; ATXN2 expr inh: 1.2%

How did CCc1nnc(N/N=C/c2cc(Br)c(O)cc2O)n1N do in these assays?
DRD3 antagonist: 6.2; D3 ag: -2.5; TGFb inhibitor: 7.94µM*; S2 tox: inactive; HepG2 viability: 10µM*; ATXN2 expr inh: -31.0%

How did O=C(CCN1CCN(Cc2ccccc2)CC1)Nc1cccc(Cl)c1 do in these assays?
DRD3 antagonist: -58.8*; D3 ag: 0.3; TGFb inhibitor: -0.3%; S2 tox: inactive; HepG2 viability: -32.9%; ATXN2 expr inh: -8.3%

What do the screens show for `Nc1ccc(Oc2cccc(Oc3ccc(N)cc3)c2)cc1`?
DRD3 antagonist: 4.6; D3 ag: 11.1; TGFb inhibitor: -17.8%; S2 tox: inactive; HepG2 viability: -22.5%; ATXN2 expr inh: 1.78µM*

What do the screens show for `COc1cc2c(cc1OC)[C@@H]1Cc3ccc(OC)c(OC)c3CN1CC2`?
DRD3 antagonist: -99.2*; D3 ag: -33.8; TGFb inhibitor: -2.4%; S2 tox: inactive; HepG2 viability: -25.9%; ATXN2 expr inh: inconclusive

What do the screens show for `COc1ccc2c(c1)CCC2=O`?
TGFb inhibitor: 1.1%; HepG2 viability: -15.4%

How did CCCn1cc(SCC(=O)NC2CCCC2)c2ccccc21 do in these assays?
DRD3 antagonist: 2.8; D3 ag: -21.3; TGFb inhibitor: 7.1%; S2 tox: inconclusive; HepG2 viability: 8.5%; ATXN2 expr inh: 14.1%
